{
  "source": "paper PMC4336329",
  "about": "(PLoS ONE, 2015)",
  "note": "The whole screen tested about 310,000 compounds, of which about 14,000 (4.5%) showed an effect of 50% or more. Effects have a minus sign here. What follows is part of a selection rich in strong results, with near analogues and random picks from the rest.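 Note: peak tail current of the secondary pulse compared with the same well before compound.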",
  "data": [
    {"biological_target": "human ether-à-go-go-related gene (hERG) potassium channel (human, UniProt Q12809)", "sequence (Q12809 whole entry, looked up)": "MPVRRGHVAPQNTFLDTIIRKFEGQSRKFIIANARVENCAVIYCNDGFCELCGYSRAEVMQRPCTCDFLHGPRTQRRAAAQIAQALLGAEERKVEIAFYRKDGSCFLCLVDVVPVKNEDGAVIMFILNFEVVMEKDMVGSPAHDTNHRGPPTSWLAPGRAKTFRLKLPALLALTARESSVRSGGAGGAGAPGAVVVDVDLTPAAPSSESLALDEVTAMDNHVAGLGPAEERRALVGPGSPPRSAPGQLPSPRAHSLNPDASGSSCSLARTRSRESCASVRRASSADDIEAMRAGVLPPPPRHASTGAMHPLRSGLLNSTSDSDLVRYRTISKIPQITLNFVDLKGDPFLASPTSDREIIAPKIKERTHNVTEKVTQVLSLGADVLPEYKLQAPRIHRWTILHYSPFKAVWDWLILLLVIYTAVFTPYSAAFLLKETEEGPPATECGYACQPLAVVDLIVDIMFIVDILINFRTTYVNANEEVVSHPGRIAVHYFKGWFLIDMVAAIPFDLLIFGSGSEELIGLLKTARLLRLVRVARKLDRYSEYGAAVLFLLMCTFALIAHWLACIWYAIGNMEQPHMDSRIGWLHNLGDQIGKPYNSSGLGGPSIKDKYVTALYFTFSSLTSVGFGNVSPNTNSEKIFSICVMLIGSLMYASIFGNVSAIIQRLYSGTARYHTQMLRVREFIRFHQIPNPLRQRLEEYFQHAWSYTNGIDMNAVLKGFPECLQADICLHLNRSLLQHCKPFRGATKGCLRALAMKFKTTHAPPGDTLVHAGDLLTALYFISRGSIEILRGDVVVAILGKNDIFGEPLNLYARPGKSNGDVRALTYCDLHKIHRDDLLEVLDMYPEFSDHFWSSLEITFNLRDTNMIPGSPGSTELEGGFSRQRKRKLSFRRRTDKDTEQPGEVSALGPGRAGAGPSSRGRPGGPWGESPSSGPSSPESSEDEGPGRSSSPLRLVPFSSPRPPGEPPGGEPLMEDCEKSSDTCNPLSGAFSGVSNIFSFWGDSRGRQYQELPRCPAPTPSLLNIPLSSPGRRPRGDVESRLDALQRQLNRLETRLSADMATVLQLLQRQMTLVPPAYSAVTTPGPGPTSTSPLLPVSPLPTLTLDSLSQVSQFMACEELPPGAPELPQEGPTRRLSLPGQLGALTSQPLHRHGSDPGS", "assay": "primary screen, population patch clamp on CHO cells stably expressing hERG; higher = less effect of the substance", "units": {"hERG current change (%, negative = inhibition) at 10uM": "%"}, "values": [
      {"smiles": "Cc1ccc(-c2nc(=O)[nH]c3ccccc23)cc1", "hERG current change (%, negative = inhibition) at 10uM": -20},
      {"smiles": "O=C(CCCn1c(=O)c2ccccc2n(Cc2ccccc2)c1=O)NCc1ccco1", "hERG current change (%, negative = inhibition) at 10uM": -7.47},
      {"smiles": "O=C(NC1CCCCC1)C(c1ccncc1)N(Cc1ccccc1)C(=O)c1ccc(-c2ccccc2)[nH]1", "note": "(stereo not shown)", "hERG current change (%, negative = inhibition) at 10uM": 4.6},
      {"smiles": "COc1cccc(NC(=O)CN(C)C(C)C(=O)Nc2ccc(C#N)cc2)c1", "note": "(stereo not shown)", "hERG current change (%, negative = inhibition) at 10uM": -59.3},
      {"smiles": "CCC1Oc2ccccc2N(CC(=O)NCCCN2CCCC2)C1=O", "note": "(stereo not shown)", "hERG current change (%, negative = inhibition) at 10uM": 15.9},
      {"smiles": "Fc1cccc(-c2oncc2-c2nnnn2-c2ccc(Cl)cc2)c1", "hERG current change (%, negative = inhibition) at 10uM": -13.9},
      {"smiles": "CCOC(=O)c1cnc(-c2ccccc2)nc1Oc1ccc(OC)cc1", "hERG current change (%, negative = inhibition) at 10uM": 14.2},
      {"smiles": "CCOC(=O)CCc1c(C(=O)OCC)[nH]c(CC)c1C(=O)OCc1ccccc1", "hERG current change (%, negative = inhibition) at 10uM": -17.2},
      {"smiles": "CC1(C)NC(=O)N(CC(=O)NNC(=O)c2ccccc2F)C1=O", "hERG current change (%, negative = inhibition) at 10uM": 3.42},
      {"smiles": "COc1ccc(C(C)(C)C)cc1NC(=O)C1C2C=CC(C2)C1C(=O)O", "note": "(stereo not shown)", "hERG current change (%, negative = inhibition) at 10uM": 12.5},
      {"smiles": "O=C(O)CCC(=O)N1CCN(Cc2ccc3c(c2)OCO3)CC1", "hERG current change (%, negative = inhibition) at 10uM": 11.6},
      {"smiles": "CCN(CC)CCNC(=O)c1ccc(NC(=O)c2cn(-c3ccccc3)nc2-c2cccs2)cc1", "hERG current change (%, negative = inhibition) at 10uM": -32.7},
      {"smiles": "CCOc1ccccc1NC(=O)c1cnc(NS(=O)(=O)c2ccccc2)nc1", "hERG current change (%, negative = inhibition) at 10uM": 17.8},
      {"smiles": "CC(=O)N1CCOc2ccc(S(=O)(=O)N3CCCCC3)cc21", "hERG current change (%, negative = inhibition) at 10uM": 11.6},
      {"smiles": "COc1cccc(NC(=O)CSc2nnc(-c3ccoc3C)n2CC2CCCO2)c1", "note": "(stereo not shown)", "hERG current change (%, negative = inhibition) at 10uM": -1.09},
      {"smiles": "Cc1cc(=O)n2nc(N3CCC(C(=O)NCc4ccc(Cl)cc4)CC3)sc2n1", "hERG current change (%, negative = inhibition) at 10uM": -70},
      {"smiles": "CCOc1ccc(NC(=O)CN(C)C(=O)c2cn3ccccc3n2)cc1OCC", "hERG current change (%, negative = inhibition) at 10uM": -19.2},
      {"smiles": "Cc1ccc(SCC(=O)NCCc2ccc(F)cc2)cc1", "hERG current change (%, negative = inhibition) at 10uM": -0.26},
      {"smiles": "Cc1cc(C(=O)NC2CCCc3ccccc32)ccc1[N+](=O)[O-]", "note": "(stereo not shown)", "hERG current change (%, negative = inhibition) at 10uM": 9.18},
      {"smiles": "O=C(O)COc1ccc(Cl)cc1Cl", "hERG current change (%, negative = inhibition) at 10uM": 7.53},
      {"smiles": "Cc1ccc(OCC(=O)N(C)CC(=O)Nc2ccc(F)cc2)c([N+](=O)[O-])n1", "hERG current change (%, negative = inhibition) at 10uM": -24.2},
      {"smiles": "Oc1ccc(Br)cc1CNn1cnnc1", "hERG current change (%, negative = inhibition) at 10uM": 13.9},
      {"smiles": "COc1ccc(F)cc1C(=O)C1CCCN(Cc2cn(C)c3ccccc23)C1", "note": "(stereo not shown)", "hERG current change (%, negative = inhibition) at 10uM": -39.5},
      {"smiles": "COc1ccc(CCNCc2cccc(C(F)(F)F)c2)cc1OC.O=C(O)C(=O)O", "hERG current change (%, negative = inhibition) at 10uM": 0.584},
      {"smiles": "Cn1cnc([N+](=O)[O-])c1NCc1ccccc1", "hERG current change (%, negative = inhibition) at 10uM": 10.3},
      {"smiles": "COC(=O)c1[nH]c2ccc(Br)cc2c1NC(=O)CN1CCN(C2CCCCC2)CC1", "hERG current change (%, negative = inhibition) at 10uM": -78.7},
      {"smiles": "CN(CC1CCOCC1)C(=O)c1ccc2nc(Cc3cccc(Cl)c3)oc2c1", "hERG current change (%, negative = inhibition) at 10uM": -69.7},
      {"smiles": "COc1ccccc1CC(=O)Nc1cccc(F)c1", "hERG current change (%, negative = inhibition) at 10uM": 12.2},
      {"smiles": "Cc1nonc1CC(=O)NC1CC(C)(C)Cc2c1cnn2-c1ccc(F)cc1", "note": "(stereo not shown)", "hERG current change (%, negative = inhibition) at 10uM": -15.7},
      {"smiles": "NNc1nc(-c2ccccc2)c2cc(Cl)ccc2n1", "hERG current change (%, negative = inhibition) at 10uM": -11.3},
      {"smiles": "CN(CC(=O)Nc1ccc(Cl)c(C(F)(F)F)c1)C(=O)C1CC(=O)N(Cc2ccco2)C1", "note": "(stereo not shown)", "hERG current change (%, negative = inhibition) at 10uM": -20.1},
      {"smiles": "CC(=O)Nc1ccc(S(=O)(=O)N2CCN(c3ccccn3)CC2)cc1", "hERG current change (%, negative = inhibition) at 10uM": -3.36},
      {"smiles": "COc1cccc(C2c3[nH]c4ccccc4c3C[C@H]3C(=O)N(c4ccccc4C(=O)NCCCN4CCOCC4)C(=O)N23)c1", "note": "(stereo partly shown)", "hERG current change (%, negative = inhibition) at 10uM": -19.9},
      {"smiles": "O=C(NCCCN1CCCC1=O)C(=O)NCC1OCCCN1S(=O)(=O)c1cc(F)ccc1F", "note": "(stereo not shown)", "hERG current change (%, negative = inhibition) at 10uM": 23.8},
      {"smiles": "COc1ccc2cc3cc(C(=O)NCCCN4CCOCC4)oc3nc2c1", "hERG current change (%, negative = inhibition) at 10uM": -5.55},
      {"smiles": "Cc1nc(-c2ccccc2O)n(S(=O)(=O)N(C)C)n1", "hERG current change (%, negative = inhibition) at 10uM": -4.34},
      {"smiles": "CN(Cc1cccnc1)Cc1cn[nH]c1-c1ccc(-c2ccccc2)cc1", "hERG current change (%, negative = inhibition) at 10uM": -56.7},
      {"smiles": "COc1ccc(CCN=C(N)NS(=O)(=O)c2cc(F)ccc2F)cc1", "hERG current change (%, negative = inhibition) at 10uM": -17.2},
      {"smiles": "Cc1ccc(Cn2c(=N)c(C(=O)NCCN3CCOCC3)cc3c(=O)n4ccccc4nc32)cc1", "hERG current change (%, negative = inhibition) at 10uM": -63.2},
      {"smiles": "C=CCn1c(C)cc(-c2csc(NC(=O)CCc3nc4ccccc4c(=O)[nH]3)n2)c1C", "hERG current change (%, negative = inhibition) at 10uM": -23.8},
      {"smiles": "COc1ccc(CCNC(=O)c2ccccc2C(=O)NCCc2ccc(OC)c(OC)c2)cc1OC", "hERG current change (%, negative = inhibition) at 10uM": 3.48},
      {"smiles": "CCOC(=O)c1cnc2c(C(=O)OC)cccc2c1NCCN1CCOCC1", "hERG current change (%, negative = inhibition) at 10uM": -70},
      {"smiles": "O=C(CC1(O)C(=O)N(CN2CCOCC2)c2ccccc21)c1ccccc1", "note": "(stereo not shown)", "hERG current change (%, negative = inhibition) at 10uM": -70.4},
      {"smiles": "CCc1ccc(NC(=O)C2CCC(CNC(=O)[C@@H]3Cc4ccccc4CN3)CC2)cc1", "note": "(stereo partly shown)", "hERG current change (%, negative = inhibition) at 10uM": 4.23},
      {"smiles": "O=C1NCCN(Cc2ccoc2)C1CC(=O)N(Cc1ccccc1)CC1CCC1", "note": "(stereo not shown)", "hERG current change (%, negative = inhibition) at 10uM": 8.87},
      {"smiles": "CCOc1ccc2c(c1)C(N(CCN1CCOCC1)C(=S)Nc1ccccc1OC)CC(C)(C)O2", "note": "(stereo not shown)", "hERG current change (%, negative = inhibition) at 10uM": -24.9},
      {"smiles": "CCS(=O)(=O)c1ccc(C(=O)Nc2cccc(Cl)c2)c(Cl)c1Cl", "hERG current change (%, negative = inhibition) at 10uM": -3.97},
      {"smiles": "COCCCNC(=O)CCc1c(C)nc2c(-c3ccc(F)cc3)c(C)nn2c1C", "hERG current change (%, negative = inhibition) at 10uM": -38.5},
      {"smiles": "O=C(CN1CCN(Cc2ccccc2Cl)CC1)N/N=C/C=C\\c1ccccc1[N+](=O)[O-]", "hERG current change (%, negative = inhibition) at 10uM": -76.2},
      {"smiles": "C[C@@H]1C=C(C(=O)N2CCN(Cc3ccc4c(c3)OCO4)CC2)O[C@H](OCCCCO)C1", "hERG current change (%, negative = inhibition) at 10uM": 4.01},
      {"smiles": "S=C(Nc1ccccc1Cl)N(CCN1CCCCC1)Cc1ccco1", "hERG current change (%, negative = inhibition) at 10uM": -42.3},
      {"smiles": "O=C1CSC(=S)N1Cc1cccnc1", "hERG current change (%, negative = inhibition) at 10uM": -2.25},
      {"smiles": "CC1CC(C)CN(CCCNC(=O)c2ccc3nc(N4CCCCC4)sc3c2)C1", "note": "(stereo not shown)", "hERG current change (%, negative = inhibition) at 10uM": -47.5},
      {"smiles": "Fc1ccc(NC(=S)NC2CC3CCCC(C2)N3Cc2cccs2)cc1", "note": "(stereo not shown)", "hERG current change (%, negative = inhibition) at 10uM": -59.5},
      {"smiles": "Cc1[nH]c2ccccc2c1CN1CCc2ccccc2C1", "hERG current change (%, negative = inhibition) at 10uM": -12.9}
    ]}
  ]
}
